The values that follow come from PubChem BioAssay AID588689 (Southern Research Specialized Biocontainment Screening …, 2011).

Screen size: about 340,000 compounds; about 1,000 (0.29%) were called active. No stated cut-off is given here; in the data, inconclusive means inhibition above about 29% without an active follow-up result; inactive means below that. Only a sample is shown. Measured potencies and affinities stand elsewhere.

This experiment has as its target Genome polyprotein (Dengue virus type 2 (strain 16681-PDK53)) (UniProt P29991). In words: Dengue-2 NS5 methyltransferase inhibitors, primary screen, biochemical, confirmation dose response (AID 588689). To be noted: Dengue-2 NS5 methyltransferase capping enzyme assay, at 25 µM, stronger effect = higher value.

Chain of Genome polyprotein (Dengue virus type 2 (strain 16681-PDK53)) (P29991 whole entry, looked up): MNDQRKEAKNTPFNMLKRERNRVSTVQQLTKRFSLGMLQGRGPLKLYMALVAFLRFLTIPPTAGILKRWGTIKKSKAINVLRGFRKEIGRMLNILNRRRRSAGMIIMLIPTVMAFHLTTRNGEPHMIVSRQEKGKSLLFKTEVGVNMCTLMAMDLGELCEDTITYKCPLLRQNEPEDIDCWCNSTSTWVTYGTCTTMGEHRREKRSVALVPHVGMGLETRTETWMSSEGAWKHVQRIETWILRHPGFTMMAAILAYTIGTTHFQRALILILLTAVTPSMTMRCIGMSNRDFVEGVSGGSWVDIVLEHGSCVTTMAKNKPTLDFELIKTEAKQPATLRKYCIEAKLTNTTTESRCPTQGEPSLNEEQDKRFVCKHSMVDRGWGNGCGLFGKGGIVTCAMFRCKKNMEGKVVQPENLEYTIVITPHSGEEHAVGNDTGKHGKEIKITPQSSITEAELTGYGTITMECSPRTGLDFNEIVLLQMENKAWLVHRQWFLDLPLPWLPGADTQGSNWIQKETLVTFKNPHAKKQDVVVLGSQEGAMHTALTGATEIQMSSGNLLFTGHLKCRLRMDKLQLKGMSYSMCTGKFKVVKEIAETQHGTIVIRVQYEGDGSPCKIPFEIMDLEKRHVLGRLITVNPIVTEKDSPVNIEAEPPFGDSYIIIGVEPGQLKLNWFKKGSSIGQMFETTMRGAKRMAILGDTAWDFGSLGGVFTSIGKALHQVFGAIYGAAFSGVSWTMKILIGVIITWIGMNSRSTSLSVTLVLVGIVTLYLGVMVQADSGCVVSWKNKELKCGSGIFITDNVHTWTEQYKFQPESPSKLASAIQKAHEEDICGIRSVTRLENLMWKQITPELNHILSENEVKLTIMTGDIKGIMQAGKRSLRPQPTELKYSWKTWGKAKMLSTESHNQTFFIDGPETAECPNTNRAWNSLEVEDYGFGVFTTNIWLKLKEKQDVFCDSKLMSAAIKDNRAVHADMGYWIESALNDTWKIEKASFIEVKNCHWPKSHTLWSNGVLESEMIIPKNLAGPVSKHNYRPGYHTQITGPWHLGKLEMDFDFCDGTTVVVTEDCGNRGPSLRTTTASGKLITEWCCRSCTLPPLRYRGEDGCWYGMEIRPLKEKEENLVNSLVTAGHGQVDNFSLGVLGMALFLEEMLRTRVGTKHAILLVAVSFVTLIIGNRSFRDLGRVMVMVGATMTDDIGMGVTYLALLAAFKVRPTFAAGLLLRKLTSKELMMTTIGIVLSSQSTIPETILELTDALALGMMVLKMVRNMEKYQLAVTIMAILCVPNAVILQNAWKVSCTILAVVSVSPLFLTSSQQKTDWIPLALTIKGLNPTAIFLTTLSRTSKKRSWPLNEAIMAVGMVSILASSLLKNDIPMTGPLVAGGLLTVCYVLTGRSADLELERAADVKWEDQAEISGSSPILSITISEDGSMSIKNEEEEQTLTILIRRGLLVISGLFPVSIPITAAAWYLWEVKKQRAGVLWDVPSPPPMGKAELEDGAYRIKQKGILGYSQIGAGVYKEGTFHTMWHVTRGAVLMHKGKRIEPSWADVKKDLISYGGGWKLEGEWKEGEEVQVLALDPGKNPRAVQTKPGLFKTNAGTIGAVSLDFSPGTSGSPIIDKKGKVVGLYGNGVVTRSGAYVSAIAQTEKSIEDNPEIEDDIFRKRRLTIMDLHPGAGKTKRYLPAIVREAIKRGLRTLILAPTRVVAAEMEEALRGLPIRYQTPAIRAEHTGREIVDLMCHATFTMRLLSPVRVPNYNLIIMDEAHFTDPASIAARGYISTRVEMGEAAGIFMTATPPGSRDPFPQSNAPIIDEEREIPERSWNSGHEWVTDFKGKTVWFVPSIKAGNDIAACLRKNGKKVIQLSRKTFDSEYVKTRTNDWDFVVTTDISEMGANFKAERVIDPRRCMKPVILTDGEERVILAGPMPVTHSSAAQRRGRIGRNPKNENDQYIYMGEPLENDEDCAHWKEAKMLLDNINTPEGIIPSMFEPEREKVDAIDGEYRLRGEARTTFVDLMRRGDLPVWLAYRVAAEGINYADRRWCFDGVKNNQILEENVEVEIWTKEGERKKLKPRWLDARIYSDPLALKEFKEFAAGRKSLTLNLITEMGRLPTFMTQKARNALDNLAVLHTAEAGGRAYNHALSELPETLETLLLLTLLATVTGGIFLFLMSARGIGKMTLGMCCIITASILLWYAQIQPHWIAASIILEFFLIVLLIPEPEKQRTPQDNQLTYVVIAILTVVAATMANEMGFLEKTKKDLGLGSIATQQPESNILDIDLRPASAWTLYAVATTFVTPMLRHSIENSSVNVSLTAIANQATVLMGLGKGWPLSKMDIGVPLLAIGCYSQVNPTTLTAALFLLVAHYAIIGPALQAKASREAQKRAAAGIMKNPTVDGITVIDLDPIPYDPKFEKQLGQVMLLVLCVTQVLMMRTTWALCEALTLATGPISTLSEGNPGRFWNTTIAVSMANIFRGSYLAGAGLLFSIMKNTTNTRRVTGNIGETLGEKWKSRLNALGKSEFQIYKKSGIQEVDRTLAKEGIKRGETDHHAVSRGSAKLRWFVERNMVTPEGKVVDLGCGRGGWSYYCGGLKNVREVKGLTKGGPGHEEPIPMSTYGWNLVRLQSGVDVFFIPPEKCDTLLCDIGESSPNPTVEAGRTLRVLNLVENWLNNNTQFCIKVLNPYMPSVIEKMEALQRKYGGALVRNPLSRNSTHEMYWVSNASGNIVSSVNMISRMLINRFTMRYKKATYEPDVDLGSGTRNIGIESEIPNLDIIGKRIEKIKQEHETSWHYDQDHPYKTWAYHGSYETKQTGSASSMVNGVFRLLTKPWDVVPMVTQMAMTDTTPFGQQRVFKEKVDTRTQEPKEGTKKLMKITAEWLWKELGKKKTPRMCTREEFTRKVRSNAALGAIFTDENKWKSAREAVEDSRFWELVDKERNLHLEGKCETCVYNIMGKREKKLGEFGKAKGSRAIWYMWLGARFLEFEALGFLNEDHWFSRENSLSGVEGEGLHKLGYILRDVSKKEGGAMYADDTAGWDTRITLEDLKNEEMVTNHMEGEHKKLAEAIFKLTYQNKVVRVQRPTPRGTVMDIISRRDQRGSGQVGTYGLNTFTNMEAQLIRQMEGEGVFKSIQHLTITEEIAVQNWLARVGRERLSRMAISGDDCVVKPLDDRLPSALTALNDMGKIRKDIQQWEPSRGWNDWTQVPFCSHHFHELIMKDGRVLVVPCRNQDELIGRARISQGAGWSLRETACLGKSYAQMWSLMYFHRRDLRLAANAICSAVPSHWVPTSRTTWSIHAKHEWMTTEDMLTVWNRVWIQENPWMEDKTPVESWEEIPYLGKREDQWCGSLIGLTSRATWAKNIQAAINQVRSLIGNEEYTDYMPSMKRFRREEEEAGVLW

The inhibition is the relative decrease from the control value, in per cent. For `O=C(O)COc1ccc(/C=C/C(=O)c2ccc3ccccc3c2)cc1`, the inhibition was 21.6% (inactive).

For `CCOc1ccc(/C=C/C(=O)c2ccccc2)cc1`, the inhibition was -8.48% (inactive).

As to `CCOC(=O)c1[nH]nc2c1C(=O)N(Cc1ccccc1)C2=O`, the inhibition was -0.68% (inactive).

For `CCCCNC(=O)c1sc2ncnc(N3CCc4ccccc4C3)c2c1C`, the inhibition was -8.03% (inactive).

On to `Cc1cccc(NC(=S)N(Cc2ccc(Cl)cc2)Cc2ccc(C(=O)O)cc2)c1`, for which the inhibition was -0.79% (inactive).

Turning to `Cc1cc(C)cc(NC(=S)N(Cc2ccc(Br)cc2)Cc2ccc(C(=O)O)cc2)c1`, the inhibition is -6.24% (inactive).

Turning to `CC1CCCN(C(=O)CCNC(=O)Cn2cnc3ccccc3c2=O)C1` (stereo not given), the inhibition was -2.67% (inactive).

In the case of `NS(=O)(=O)c1ccc(Sc2ccc3ccccc3c2)nc1`, the inhibition is -5.01% (inactive).

`COc1ccc(S(=O)(=O)Oc2ccc3ccccc3c2)cc1`: the inhibition is 0.73% (inactive).

For `COC(=O)c1ccc(NC(=O)C(=O)N2CCN(C(=S)Nc3cccc(C)c3C)CC2)cc1`, the inhibition was -4.36% (inactive).

On to `COc1ccc(NC(=O)Cc2c(C(=O)O)n(C)c3ccccc23)cc1OC`, for which the inhibition was -17.2% (inactive).

As for `C[C@H](CO)N1C[C@H](C)[C@@H](CN(C)C(=O)Nc2ccccc2)Oc2c(NC(=O)Cc3ccccc3)cccc2C1=O`, the inhibition was -4% (inactive).

For `COC(=O)c1c(C(=O)OC)c2ccccn2c1C(=O)c1ccccc1`, the inhibition is -4.66% (inactive).

As to `COC(=O)c1cc2c(-c3ccccc3)cc3ccccn3c-2c1C(=O)OC`, the inhibition is 27.1% (inactive).

As for `COc1ccc(CN(C)C(C)C(=O)Nc2ccc(S(=O)(=O)N3CCCCC3)cc2)cc1F` (stereo not given), the inhibition was 0.37% (inactive).

As to `CSCCC(C(=O)OCC(=O)c1ccc(C)c(C)c1)N1C(=O)c2cc(Cl)c(Cl)cc2C1=O` (stereo not given), the inhibition was 10.7% (inactive).

`O=C1NCCCC2c3c(cc(Br)c(O)c3Br)OC12N1CCOCC1` (stereo not given): the inhibition was 17% (inactive). For the same compound, the inhibition (measured here: pilot screen replicate inhibition) was -2.28%.

Take `O=C1NCCCC2c3c(cc(Br)c(O)c3Br)OC12N1CCCCC1` (stereo not given): the inhibition is 10.4% (inactive).

Turning to `CCOC(=O)C(NC(=O)Cc1ccccc1)(Nc1cc(C)on1)C(F)(F)F` (stereo not given), the inhibition was -5.64% (inactive).

Turning to `CCCn1c(SCC(=O)c2[nH]c(C)c(C(C)=O)c2C)n[nH]c1=O`, the inhibition was -15.1% (inactive).

Regarding `COc1ccc(CCNC(=O)C2CC(c3ccc([N+](=O)[O-])cc3)=NO2)cc1` (stereo not given), the inhibition was 2.79% (inactive).

For the compound `CN(C1CCCCC1)S(=O)(=O)c1cn(C)c(=O)n(C)c1=O`, the inhibition was -3.31% (inactive).

As to `O=C(NN=Cc1ccc(O)cc1)c1ccccc1NS(=O)(=O)c1cccs1`, the inhibition is 2.92% (inactive).

Take `COc1cc(C=NNC(=O)c2ccccc2NS(=O)(=O)c2cccs2)cc(OC)c1O`: the inhibition is 2.21% (inactive).
